Screens deposited in PubChem by National Center for Advancing Translational Sciences (NCATS).
HCV inhibitor – blocks hepatitis C virus | Huh7.5.1 HCVcc-Cre infection, luciferase reporter, 44 h | Potency, µM (titrated, usually from 41.8 µM), inactives show at the highest dose activity change, negative = inhibition, most hits filed as inhibitors | hit rate 3.4% among 340,000; note: potency is the fitted concentration of half-maximal effect; % is set by controls: 0 for no effect and ±100 for the full control effect
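A cell-based infection assay in which seeded cells (1,000 per well) receive test compound after 4 h, are inoculated with HCVcc-Cre at approximately 0.5 moi, and are incubated 44 h before luminescence detection.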
Pf growth 48h – inhibits P. falciparum growth in the first generation, 48 h; P. falciparum luciferase growth in erythrocytes, 48 h; Potency, µM (top dose mostly 28.7 µM), inactives show at the top dose activity change, negative = inhibition, hits mostly inhibitors; hit rate 5.9% among 310,000; note: potency is the fitted concentration of half-maximal effect; % is set by controls: 0 for no effect and ±100 for the full control effect
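Growth was read as firefly luciferase luminescence after a 48 h, 37 C, 5% CO2 exposure of compounds to reporter-bearing P. falciparum cultures (0.1% parasitemia, 2% hematocrit final) in Albumax-supplemented RPMI 1640.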
AMA1-RON2 inh – disrupts binding of P. falciparum AMA1 to RON2; AlphaScreen AMA1-biotinylated RON2 peptide binding; Potency, µM (doses to about 58.2 µM), for inactives: at the highest dose activity change, negative = inhibition, hits mostly inhibitors; hit rate 0.2% among 360,000;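 note: potency is the fitted concentration of half-maximal effect; 0% = vehicle wells and -100% = peptide control; nearly all actives have a fitted effect of over 45% in size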
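AMA1 (3D7) with his tag at 25 nM final met compounds first, then biotinylated RON2 peptide at 25 nM; detection used donor plus acceptor beads, 10 µg/mL apiece, read by AlphaScreen after 30 min at room temperature.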
Pf growth 96h – P. falciparum growth inhibition at 96 hour, primary screen for plastid delayed-death inhibitors. Potency, µM (highest dose often 28.7 µM), for the others: at the highest dose activity change, negative = inhibition, most hits filed as inhibitors. AID 504834. P. falciparum luciferase reporter growth, 96 h. hit rate 6.9% among 320,000; note: potency is the fitted concentration of half-maximal effect; % is set by controls: 0 for no effect and ±100 for the full control effect
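Delayed-death screen, second-generation endpoint: infected erythrocytes, 2% hematocrit, 0.05% parasitemia final; 96 hours at 37 C, 5% CO2; luciferase detection reagent; luminescence decrease equals reduced growth.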
CHX counter – counter-screen for Shiga toxin inhibitors: cycloheximide protein synthesis inhibition; hit rate 12% among 300,000; max response, %; cell reporter, cycloheximide protein synthesis inhibition counterscreen; in the data active = max response mostly above about 13%, no sharp cut-off; inactive = mostly below about 14%; note: read at 38.3 µM for the half of the compounds with a filed dose; 0% is about no effect
Shiga toxin inh – Shiga toxin inhibition; Vero cells, Shiga toxin protein synthesis inhibition reporter; inhibition, % at 38.7 µM; hit rate 9.2% among 290,000; AID 2315; in the data active = inhibition mostly above about 28%, no sharp cut-off; inactive = mostly below about 43%; note: 0% is about no effect
Starred values were filed as active, the others as inactive; ? = inconclusive; · = no result given. A selection: hits, their analogues and other compounds. The true share with any hit is near 21%. Unless noted, calls come from the whole dose curve; as a rule, active = well fitted curve in the direction sought with a large enough effect; inconclusive = small, poorly fitted or top-dose-only effect, or another doubt; inactive = no such curve, though single readings can be large; an effect the other way counts as inactive or inconclusive.

SMILES | HCV inhibitor | Pf growth 48h | AMA1-RON2 inh | Pf growth 96h | CHX counter | Shiga toxin inh
CCCS(=O)(=O)NC(=O)C1(C)CCN(C(=O)Cc2cccc(OC)c2)C1 (centres undefined) | · | · | 0% | · | · | ·
O=c1[nH]c(C2CCN(S(=O)(=O)Cc3ccccc3)CC2)nc2c1nnn2Cc1ccccc1 | -8% | 9.3µM* | -8% | 13% | 0 | -9
CC1CCc2c(C(=O)NCc3cccnc3)csc2C1 (centres undefined) | -20% | 28% | 6% | 31% | 6 | -7
Cc1ccc(COC[C@H](CC(C)C)N2CCN(C(=O)c3cccc(C(F)(F)F)c3)CCC2=O)cc1 | · | · | 7% | · | · | ·
O=C(CSC1=NCCS1)N1CCN(c2ccccc2)CC1 | ? | -3% | 10% | 110% | 26* | 38*
COc1ccc(C(CNC(=O)c2ccc(OC)c(S(=O)(=O)N3CCCC3)c2)N2CCCC2)cc1 (centres undefined) | -24% | ? | -6% | 10µM* | · | ·
O=C(C[n+]1cccc(NC(=O)c2ccccc2)c1)c1cccc([N+](=O)[O-])c1 | ? | ? | 4% | ? | 8 | 19
O=C(/C=C/c1cccc([N+](=O)[O-])c1)OCC(=O)N1CCCCC1 | · | · | -5% | · | · | ·
CCn1c(C)nc2cc(C(=O)OC)ccc21 | -2% | 13% | 0% | 14% | 3 | 10
O=C(CC(=O)NC1CCCCC1)N/N=C/c1ccccc1F | · | 24% | · | 12% | -1 | -6
O=C(CSc1nc(N2CCOCC2)nc(N2CCOCC2)n1)Nc1ccccc1F | 13% | -1% | -2% | ? | 6 | 20
Cc1ccc(C(=O)COC(=O)CN2C(=O)C3C4CCC(C4)C3C2=O)cc1C (centres undefined) | 21% | 9% | -17% | 17% | 12* | 7
CCOC(=O)C1=C(C)N=c2s/c(=C/c3cccc([N+](=O)[O-])c3O)c(=O)n2C1c1ccc(OC)cc1OC (centres undefined) | -24% | ? | -15% | 4.7µM* | -4 | ·
CC(=NC1CC1)C1=C(O)c2ccccc2C1=O | 10% | · | 3% | 157% | 50* | 55*
O=C(c1ccc2c(c1)OCO2)[C@@H]1[C@@H]2C(=O)N(C3CCCCC3)C(=O)[C@@H]2C2c3ccccc3C=CN21 (some centres undefined) | -27% | 6.6µM* | 0% | 4.7µM* | 6 | 21
COc1cccc(OCCCCSc2ncccn2)c1 | 12% | 42% | 68% | ? | 26 | 63
COc1cc(/C=N/NC(=O)c2cccc(NC(=O)c3ccccc3C)c2)ccc1O | -12% | -9% | 16% | ? | -2 | -8
CCC(=O)N1CCC1(C)C(=O)Nc1ccccc1 (centres undefined) | · | · | -1% | · | · | ·
COc1ccc(/C=N/Nc2ccc(C(=O)O)cc2)cc1OC | 10% | 187% | 1% | 314% | 27* | 43
COc1ccc(CCNCC(O)Cn2c3ccccc3c3ccccc32)cc1OC (centres undefined) | 11µM* | ? | -9% | ? | -5 | -22
COc1cc2c(cc1OC)CN(CC(=O)Nc1ccccc1C(=O)NCc1ccccc1)CC2 | -26% | 17µM* | 6% | 2.9µM* | 1 | -13
O=C(Nc1ccccc1F)Nc1ccc([N+](=O)[O-])cc1Cl | ? | 63% | -8% | 16% | 9.8* | 29*
CCOC(=O)c1c(NC(=O)CSc2cccc[n+]2[O-])sc(C(=O)Nc2ccccc2)c1C | ? | 4% | -2% | ? | 27* | 72*
COc1cccc(C2=Nc3cccc4cccc(c34)N2)c1 | ? | ? | -4% | ? | 14* | 16
O=C(Cn1cnc2ccccc2c1=O)Nc1ccc2c(c1)OCCO2 | 13% | 99% | -3% | -13% | 46* | 90*
SMILES | HCV inhibitor | Pf growth 48h | AMA1-RON2 inh | Pf growth 96h | CHX counter | Shiga toxin inh
N#C/C(=C\c1ccc(F)c(F)c1)C(=O)NC1CCCCC1 | -5% | 2% | -5% | 19% | -1 | -13
COc1ccccc1N1CCN(c2nc(C)nc3c2oc2ccccc23)CC1 | 3.5µM* | ? | ? | 8% | 4 | 32
O=C(CCN1C(=O)/C(=C\C=C\c2ccccc2)SC1=S)Nc1cccc(C(=O)O)c1 | 15% | 39% | -10% | ? | -4 | -13
O=C(CN1CCN(c2ccc(O)cc2)CC1)Nc1ccccc1C(=O)NCCc1ccccc1 | 13µM* | ? | 5% | ? | · | ·
CC(/C=C1\SC(=S)N(CCC(=O)Nc2ccc(O)cc2)C1=O)=C\c1ccccc1 | 7.9µM* | ? | -3% | -3% | 3 | 8
C[C@@H]1CN([C@@H](C)CO)S(=O)(=O)c2ccc(Br)cc2O[C@@H]1CN(C)C(=O)c1ccccn1 | · | · | 4% | · | · | ·
Cc1ccc(-n2c(SCC(=O)c3c(N)n(C)c(=O)n(C)c3=O)nc3sc4c(c3c2=O)CCCC4)c(C)c1 | ? | 1.2µM* | -6% | 0.83µM* | -3 | -5
COc1ccc(N2CCN(Cc3cc(=O)oc4cc(C)c(Cl)c(C)c34)CC2)cc1 | 2% | 4.1µM* | -21% | -21% | -2 | 20
COc1cc(Cl)c(C)cc1Nc1ncccn1 | ? | 8% | -6% | 31% | -2 | 4
O=C(CSc1nncs1)NCc1ccc(F)cc1 | 5% | 0% | -10% | -14% | 3 | 13
Cc1ccc(C)c(OCC(O)CN2CCN(CCN3C(=O)c4cccc5cccc(c45)C3=O)CC2)c1 (centres undefined) | ? | -108% | ? | -25% | 3 | 7
CCOC(=O)C1=NOC2(C1)C(=O)Nc1ccc(OC)cc12 (centres undefined) | · | · | 0% | · | · | ·
O=C(CN(Cc1ccccc1)S(=O)(=O)c1ccc2c(c1)OCCO2)Nc1ccc2c(c1)OCCO2 | -21% | ? | 16% | -20% | 28* | 36*
O=C(CC1S/C(=N/N=C2CCCCCC2)NC1=O)Nc1ccc(Br)cc1F (centres undefined) | 15% | 5% | 82% | -4% | 7 | -29
CC(=O)NC1[C@H]([C@H](O)[C@H](O)CO)OC(C(=O)O)=C[C@H]1N=C(N)N (some centres undefined) | · | 10% | · | -3% | · | ·
CCc1ccc(OCC(=O)NNC(=O)c2ccc(NC(=O)C3CC3)cc2)cc1 | 8% | 2% | 16% | 25% | 1 | -19
